Records with an inconclusive call do not appear. Calls of active or inactive are those of the source. Unless noted, calls come from the whole dose curve; as a rule, active = well fitted curve in the direction sought with a large enough effect; inconclusive = small, poorly fitted or top-dose-only effect, or another doubt; inactive = no such curve, though single readings can be large; an effect the other way counts as inactive or inconclusive.
Experiments:
[1] = Cell Viability - BJ (AID 421; calls by dose curve;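 note: potency is the fitted concentration of half-maximal effect; cells exposed to compound for 40 hours at 37 °C before readout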); details: BJ fibroblast viability, qHTS
In short: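 Luminescent ATP signal (CellTiter-Glo, 20 min at room temperature) served as the read-out of viable BJ cells after 40 hours of compound treatment. Responses were scaled between DMSO and 100 uM tamoxifen, and AC50 values were obtained by Hill modeling.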

[2] = Cell Viability - Hek293 (AID 427;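 active = compounds whose dose-response curve shows a full or clear partial loss of cell viability, called from curve shape rather than a numeric limit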;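 note: potency is the fitted concentration of half-maximal effect; cells exposed to compound for 40 hours at 37 °C before reading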); details: qHTS
In short: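 Luminescent ATP read-out (CellTiter-Glo, 20 min RT) after 40 hr compound exposure at 37 °C in complete medium. Signal normalized to DMSO (basal) and 100 uM tamoxifen (100% inhibition); concentration-response fitted with the standard Hill equation to give AC50.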

[3] = Cell Viability - HepG2 (AID 433; calls by dose curve;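 note: potency is the fitted concentration of half-maximal effect; potency for ATP loss meaning cytotoxicity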); details: qHTS
In short: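 Read-out is luciferase-based quantitation of cellular ATP as a measure of viable HepG2 cells after 40 h treatment at 37 °C. Signal decrease is scaled between DMSO-only and 100 uM tamoxifen controls, with AC50 fitted by the Hill equation.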

[4] = Cell Viability - MRC5 (AID 434; calls by dose curve;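 note: potency is the fitted concentration of half-maximal effect; potency reflects cytotoxicity seen as loss of intracellular ATP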); details: MRC5 lung fibroblast viability, qHTS
In short: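 MRC5 normal human lung fibroblasts (1500/well) were treated with compounds for 40 hr at 37 °C in complete medium, and viable cells were measured as intracellular ATP by CellTiter-Glo luminescence. AC50 came from Hill fits, normalized to DMSO and 100 uM tamoxifen.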

[5] = biological target: Mitogen-activated protein kinase 10 (Mus musculus) (UniProt Q61831); assay: JNK3 AlphaScreen Assay (AID 530; active = well fitted curve in either direction with a large enough effect, not every such curve was filed as active;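 note: kinase came from lysate of stimulated human HepG2 cells; signal reports phosphorylation of biotinylated GST-cJun 1-79 at Ser73 with 10 µM ATP; series mostly up to about 57 µM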)
In short: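 Inhibitors reduce antibody binding to phosphorylated biotin-cJun, lowering AlphaScreen luminescence. Lysates from HepG2 cells pre-activated by IL-1beta plus TNF-alpha supplied JNK3; compounds were titrated.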

[6] = Cell Viability - HUV-EC-C (AID 542); note: nearly all actives have a fitted effect of over 35% in size
In short: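 HUV-EC-C human vascular endothelial cells, 1000/well, exposed to compound for 40 hr at 37 °C in complete medium. Intracellular ATP was read by CellTiter-Glo luminescence. AC50 came from Hill-equation fits of concentration-response data.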

[7] = Cell Viability - SH-SY5Y (AID 544); note: nearly all actives have a fitted effect of over 55% in size
In short: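 SH-SY5Y human neuroblastoma cells (1500/well) incubated 5 h, then compound-treated 40 h at 37 °C in complete medium. Viability read as intracellular ATP by CellTiter-Glo luminescence after 20 min; AC50 from Hill-equation fits of qHTS concentration-response.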

[8] = Cell Viability - Mesenchymal (AID 546);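 note: cells exposed to compound for 40 hours before reading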
In short: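 Normal human renal glomerulus-derived kidney mesenchymal cells, 1000 per well in complete medium, were treated with compounds for 40 hr at 37 °C. Viability was read as intracellular ATP by CellTiter-Glo luminescence; AC50 values came from Hill-equation fits of qHTS concentration-response data.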

[9] = Cellular Toxicity (caspase-3) HepG2 (AID 654);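 note: cells exposed to compound for 16 hours before reading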
In short: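 HepG2 cells (1500/well) were treated 16 h at 37 °C in complete medium, then caspase 3/7 activity was read by Caspase-Glo luminescence. Data were normalized to DMSO and 100 uM tamoxifen; AC50 came from Hill-equation fits of qHTS concentration-response.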

[10] = Cellular Toxicity (caspase-3) Jurkat (AID 655);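 note: cells exposed to compound for 16 h at 37 °C before reading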
In short: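 5000 Jurkat cells/well; compound 16 hr, 37 °C; Caspase-Glo 3/7 added, 20 min RT; luminescence read. Norm: DMSO = 0%, tamoxifen 100 uM = 100%. AC50, Hill model.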

[11] = Cellular Toxicity (caspase-3) HUV-EC-C (AID 656)
In short: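 qHTS; HUV-EC-C, 1000 cells/well; 5 hr settle, 16 hr cmpd, 37°C; Caspase-Glo 3/7, 20 min RT; luminescence. Norm: DMSO = 0%, tamoxifen 100 uM = 100%. Hill-fit AC50.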

[12] = Cellular Toxicity (caspase-3) SHSY5Y (AID 657)
In short: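 qHTS, SH-SY5Y, 1500 cells/well, 5 h pre-incubation 37 °C; compound 16 h 37 °C; Caspase-Glo 3/7 1 h RT; luminescence. Norm.: DMSO = 0, 10 uM staurosporine = 100%. Hill fit → AC50.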

[13] = Cellular Toxicity (caspase-3) BJ (AID 658)
In short: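 Luminescent aminoluciferin-substrate cleavage reports caspase 3/7 activity in normal human BJ fibroblasts after 16 hr compound exposure at 37 °C. Normalized to DMSO (basal) and 10 uM staurosporine (100%); AC50 from Hill fit of concentration-response.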

[14] = Cellular Toxicity (caspase-3) MRC-5 (AID 659)
In short: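 Luminescence from caspase-cleaved aminoluciferin substrate (Caspase-Glo 3/7, 1 hr RT) reports caspase 3/7 activity in MRC-5 lung fibroblasts after 16 hr compound exposure. Normalized to DMSO basal and 10 uM staurosporine as 100%; AC50 from Hill fits.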

[15] = Cellular Toxicity (caspase-3) Mesangial (AID 660);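 note: cells exposed to compound for 16 h before the caspase read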
In short: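 Human renal glomerular mesangial cells, 1000/well, 5 h at 37 C before 16 h compound treatment. Caspase-Glo 3/7 luminescence after 20 min; normalized to DMSO and 100 uM tamoxifen, AC50 from Hill fit.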

[16] = Cellular Toxicity (caspase-3) SK-N-SH (AID 661)
In short: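 Human SK-N-SH neuroblastoma cells, 1500/well, were exposed to compounds for 16 hours at 37 °C. Caspase-Glo 3/7 luminescence was normalized to DMSO (basal) and 10 uM staurosporine (100%), and AC50 came from a Hill fit.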

[17] = Cellular Toxicity (caspase-3) H-4-II-E (AID 663);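 note: cells exposed to compound for 16 hr before readout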
In short: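 Luminescence from caspase-cleaved aminoluciferin substrate, read 20 min after reagent addition, reports caspase 3/7 activation in rat H-4-II-E cells after 16 hr compound exposure. Normalized to DMSO (basal) and 100 uM tamoxifen (100%); AC50 from Hill fits.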

[18] = Cellular Toxicity (caspase-3) Hek293 (AID 664);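 note: cells exposed to compound for 16 h at 37 °C before readout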
In short: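 HEK293 cells in complete medium treated 16 h at 37 °C, then Caspase-Glo 3/7 luminescence read after 20 min at room temperature. Normalized to DMSO and 100 uM tamoxifen; AC50 from Hill fit of concentration-response.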

[19] = Cellular Toxicity (caspase-3) N2a (AID 665);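 note: compound exposure lasted 16 h at 37 °C before readout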
In short: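 Mouse N2a neuroblastoma cells, 1500 per well, treated 16 h at 37 °C in complete medium; caspase-3/7 activity by Caspase-Glo luminescence after 1 h. Normalized to DMSO and 10 uM staurosporine; AC50 from Hill fits.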

[20] = biological target: Cytochrome P450 3A4 (Homo sapiens) (UniProt P08684); assay: qHTS Assay for Inhibitors and Substrates of Cytochrome P450 3A4 (AID 884); note: series mostly up to about 57 µM; nearly all actives have a fitted effect of over 50% in size
Cytochrome P450 3A4 (Homo sapiens), sequence (P08684 whole entry, looked up): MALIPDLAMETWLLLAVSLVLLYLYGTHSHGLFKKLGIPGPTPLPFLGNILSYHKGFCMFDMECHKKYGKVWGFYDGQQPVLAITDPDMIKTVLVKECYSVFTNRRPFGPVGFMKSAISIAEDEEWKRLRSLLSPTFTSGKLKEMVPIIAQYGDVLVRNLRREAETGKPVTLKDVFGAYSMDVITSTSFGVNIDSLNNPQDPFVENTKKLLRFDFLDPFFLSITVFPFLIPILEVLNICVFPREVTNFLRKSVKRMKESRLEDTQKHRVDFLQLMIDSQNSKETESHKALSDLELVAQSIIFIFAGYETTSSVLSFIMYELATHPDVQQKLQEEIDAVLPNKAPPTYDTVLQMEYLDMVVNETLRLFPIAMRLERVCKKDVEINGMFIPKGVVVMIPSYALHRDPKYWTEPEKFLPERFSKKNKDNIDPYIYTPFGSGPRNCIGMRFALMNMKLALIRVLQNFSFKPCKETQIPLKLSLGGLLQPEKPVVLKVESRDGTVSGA
In short: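 20 nM human CYP3A4 with 25 uM Luciferin-PPXE (at KM) in 200 mM KPO4, preincubated 10 min with compound; NADPH regeneration started a 60 min RT reaction. Luciferin detected by luminescence, normalized to 57 uM ketoconazole as full inhibition.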

[21] = Confirmation and Secondary Assay for Modulators of Hemoglobin Beta Chain Splicing at IVS2 654 locus (AID 910)
In short: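 HeLa cells stably carrying EGFP interrupted by mutant beta-globin IVS2-654 intron (CMV-driven) were treated with compound for 2 days at 37C; corrected splicing was scored as total peak GFP intensity per well (488 nm excitation, 500-520 nm emission).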

[22] = Cell Viability - LYMP2-001 (AID 921); note: series mostly up to about 92 µM; nearly all actives have a fitted effect of over 70% in size
In short: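 Steps: seed 2500 lymphoblastoid cells/well; 5 hr, 37 C; add compound; 24 hr, 37 C; CellTiter-Glo reagent, 30 min room temperature; read luminescence. Concentration-response modeled by Hill equation for AC50.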

[23] = Confirmation and Secondary Assay for Modulators of Hemoglobin Beta Chain Splicing at IVS2 705 locus (AID 930);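 note: HeLa cells stably expressing the EGFP-705 splicing reporter; GFP fluorescence per well restored by corrected splicing of the IVS2-705 intron in EGFP; series mostly up to about 46 µM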
In short: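 Read-out: total peak GFP fluorescence per well (488 nm excitation, 500-520 nm emission) by laser-scanning cytometry. Cells: HeLa EGFP-705 splicing reporter, 2 days compound exposure in Optimem/2% FCS.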

[24] = MultiTox-Fluor Cytotoxicity Assay - LYMP1-001 - Dead Cells (AID 946)
In short: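 AC50 from Hill fit of concentration-response; data normalized to DMSO (basal) and 15 uM tetraoctylammonium bromide (100%). LYMP1-001 lymphoblastoid cells, 2500/well, 16 hr compound at 37 C; dead-cell protease fluorescence, Ex/Em 485/520.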

[25] = Cell Viability - LYMP1-002 - Assay at 16 hr (AID 948)
In short: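 Seed 2500 LYMP1-002 cells per well in complete medium and hold 5 hr at 37 C. Add compound across a concentration series and incubate 16 hr at 37 C. Add CellTiter-Glo, wait 30 min at room temperature, read luminescence.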

[26] = MultiTox-Fluor Cytotoxicity Assay - LYMP1-002 - Live Cells (AID 955)
In short: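 Human lymphoblastoid LYMP1-002 cells, 2500/well, treated 16 h at 37 C in complete medium. Live-cell protease activity via GF-AFC fluorescence (Ex/Em 405/510) after 60 min reagent incubation; AC50 from Hill fits.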

[27] = MultiTox-Fluor Cytotoxicity Assay - LYMP1-003 - Dead Cells (AID 961); note: nearly all actives have a fitted effect of over 70% in size
In short: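 Human lymphoblastoid LYMP1-003 cells (2500/well) were treated with compounds for 16 hr at 37 C in complete medium. Dead-cell protease release was read by bis-AAF-R110 fluorescence (Ex/Em 485/520). AC50 came from Hill fits, normalized to DMSO and 15 uM tetraoctylammonium bromide.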

[28] = MultiTox-Fluor Cytotoxicity Assay - LYMP1-003 - Live Cells (AID 962);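 note: cytotoxic hits lower the live-cell protease signal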
In short: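 LYMP1-003 lymphoblastoid cells, 2500/well in complete medium, treated 16 h at 37 C; live-cell protease cleavage of GF-AFC read by fluorescence (Ex/Em 405/510) after 60 min reagent; AC50 from Hill fits of concentration-response.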

[29] = Cell Viability - LYMP1-003 - Assay at 24 hr (AID 963)
In short: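 Human lymphoblastoid LYMP1-003 cells, 2500/well, treated 24 h at 37 C in complete medium. Viability read as intracellular ATP by CellTiter-Glo luminescence after 30 min at room temperature; AC50 from Hill-equation fits of qHTS concentration-response.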

[30] = Cell Viability - LYMP1-003 - Assay at 40 hr (AID 964); note: series mostly up to about 92 µM; nearly all actives have a fitted effect of over 60% in size
In short: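 LYMP1-003 human lymphoblastoid cells, 2500/well, preincubated 5 h at 37 C, then treated with compound for 40 h at 37 C. Intracellular ATP read by CellTiter-Glo luminescence after 30 min at room temperature; AC50 from Hill-equation fits.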

[31] = Cell Viability - LYMP2-003 (AID 965);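 note: cells exposed to compounds for 24 h before reading; nearly all actives have a fitted effect of over 50% in size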
In short: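 Seed 2500 lymphoblastoid cells/well; incubate 5 hr, 37 C; add compounds; incubate 24 hr, 37 C; add CellTiter-Glo, 30 min RT; read luminescence. AC50 from Hill fit.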

[32] = Cell Viability - LYMP2-004 (AID 966); note: nearly all actives have a fitted effect of over 65% in size
In short: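 Lymphoblastoid LYMP2-004 cells, 2500 per well, were preincubated for 5 hr and then treated with compound for 24 h at 37 C in complete medium. Viability was read as cellular ATP by CellTiter-Glo luminescence, and AC50 values were taken from Hill fits to concentration-response data.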

[33] = Cell Viability - LYMP2-005 (AID 967); note: series mostly up to about 92 µM
In short: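 Acute cytotoxicity is scored as a concentration-dependent drop in intracellular ATP in human lymphoblastoid LYMP2-005 cells after 24 h compound treatment. ATP is quantified by luciferase luminescence, and AC50 is derived by Hill-equation modelling.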

[34] = Cell Viability - LYMP2-009 (AID 968); note: series mostly up to about 92 µM; nearly all actives have a fitted effect of over 55% in size
[35] = Cell Viability - LYMP2-011 (AID 969); note: nearly all actives have a fitted effect of over 60% in size
In short: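 2500 cells/well in complete medium, compound-treated 24 h at 37 C. Viability read as intracellular ATP by CellTiter-Glo luminescence after 30 min at room temperature. AC50 from Hill fits of qHTS concentration-response data.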

[36] = Cell Viability - LYMP2-013 (AID 970); note: series mostly up to about 92 µM; nearly all actives have a fitted effect of over 55% in size
In short: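 Human lymphoblastoid LYMP2-013 cells, 2500/well, treated 24 h at 37 C in complete medium; viability as intracellular ATP by CellTiter-Glo luminescence after 30 min. AC50 from Hill fits of qHTS concentration-response.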

[37] = Cell Viability - LYMP2-015 (AID 971); note: nearly all actives have a fitted effect of over 55% in size
In short: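 LYMP2-015 human lymphoblastoid cells (2500/well) in complete medium, compound-treated 24 h at 37 C; viability read as cellular ATP by CellTiter-Glo luminescence after 30 min at room temperature. AC50 from Hill-equation fits of qHTS concentration-response data.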

[38] = Cell Viability - LYMP2-017 (AID 972)
In short: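 LYMP2-017 human lymphoblastoid cells (2500/well) settled 5 hr at 37 C, then exposed to compound 24 hr at 37 C in complete medium. Viability taken as intracellular ATP by CellTiter-Glo luminescence after 30 min at RT; AC50 from Hill fits.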

[39] = Cell Viability - LYMP2-019 (AID 973); note: nearly all actives have a fitted effect of over 55% in size
In short: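 Human lymphoblastoid LYMP2-019 cells (2500/well) preincubated 5 h at 37 C, then treated 24 h at 37 C in complete medium. Viability by CellTiter-Glo ATP luminescence after 30 min at room temperature; AC50 from Hill fits.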

[40] = Cell Viability - LYMP2-021 (AID 974)
In short: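 Human lymphoblastoid LYMP2-021 cells, 2500/well in complete medium, treated 24 hours at 37 C. Intracellular ATP by CellTiter-Glo luminescence (30 min, RT); AC50 from Hill fits of concentration-response.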

[41] = Cell Viability - LYMP2-023 (AID 975)
In short: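 LYMP2-023 human lymphoblastoid cells, 2500/well, preincubated 5 hr at 37 C, then compound-treated 24 hr at 37 C in complete medium. CellTiter-Glo luminescence (ATP) after 30 min at room temperature; AC50 from Hill-equation fits; tetraoctylammonium bromide positive control.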

[42] = Cell Viability - LYMP2-002 (AID 977); note: series mostly up to about 92 µM
In short: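 Luminescent ATP readout (CellTiter-Glo, 30 min room temperature) after 24 h compound exposure at 37 C of a human lymphoblastoid line, 2500 cells/well. AC50 values derived by standard Hill fitting of qHTS concentration-response data.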

Measured: Potency

O=C(Nc1ccccc1)Nc1ccccc1
inactive: [1] > 92 µM | [2] > 92 µM | [3] > 92 µM | [4] > 92 µM | [5] | [6] | [7] | [8] | [9] | [10] | [11] | [12] | [13] | [14] | [15] | [16] | [17] | [18] | [19] | [20] | [21] | [22] | [23] | [24] | [25] | [26] | [27] | [28] | [29] | [30] | [31] | [32] | [33] | [34] | [35] | [36] | [37] | [38] | [39] | [40] | [41] | [42]

From PubChem BioAssay (NCATS)
